This is one part of a sample in which hits are shown more often than they occur.
DT40 TDP1 no CPT: qHTS for Inhibitors of human tyrosyl-DNA phosphodiesterase 1 (TDP1): qHTS in cells in absence of CPT; DT40 Tdp1-/- hTDP1 cells, no CPT, ATP luminescence, 48 h; Potency, µM (titrated, usually from 46.2 µM), hits mostly inhibitors; 420,000 compounds, 15% hits; note: nearly all actives have a fitted effect of over 55% in size
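Growth kinetics read by CellTiter-Glo luminescence after ≥48 hr at 37 °C. Cells: DT40 Tdp1-/- stably carrying human TDP1, 400 per well, compound exposure in the absence of CPT (DMSO vehicle).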
12-LOX inh: Primary qHTS assay for inhibitors of human arachidonate 12S-lipoxygenase (ALOX12): Round 2. purified 12hLO, xylenol orange hydroperoxide absorbance. Potency, µM (top dose mostly 108 µM), usual class: inhibitors. 580,000 compounds, 1.1% hits
Target sequence (P18054 whole entry, looked up): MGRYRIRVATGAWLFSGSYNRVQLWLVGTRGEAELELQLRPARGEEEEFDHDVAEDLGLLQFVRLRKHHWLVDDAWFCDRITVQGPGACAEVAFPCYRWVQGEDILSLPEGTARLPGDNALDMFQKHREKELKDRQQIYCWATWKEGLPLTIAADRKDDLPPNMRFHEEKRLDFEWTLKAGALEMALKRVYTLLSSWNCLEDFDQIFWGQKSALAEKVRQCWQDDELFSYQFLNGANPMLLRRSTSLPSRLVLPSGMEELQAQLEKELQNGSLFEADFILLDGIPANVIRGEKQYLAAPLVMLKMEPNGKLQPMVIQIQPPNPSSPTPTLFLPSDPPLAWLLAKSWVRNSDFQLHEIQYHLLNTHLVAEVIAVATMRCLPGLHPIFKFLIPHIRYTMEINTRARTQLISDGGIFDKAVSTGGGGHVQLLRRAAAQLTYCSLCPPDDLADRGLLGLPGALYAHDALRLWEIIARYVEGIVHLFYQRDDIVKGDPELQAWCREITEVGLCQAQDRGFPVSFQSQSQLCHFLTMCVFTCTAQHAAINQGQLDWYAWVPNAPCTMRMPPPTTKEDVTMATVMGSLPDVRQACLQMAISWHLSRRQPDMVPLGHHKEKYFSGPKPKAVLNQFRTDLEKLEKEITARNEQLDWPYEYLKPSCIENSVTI
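Purified human 12hLO at 150 nM in 25 mM Hepes, 0.01% Triton X-100, pH 7.0, preincubated 15 min at room temperature with compound. Reaction started with 40 uM arachidonic acid, 30 min at room temperature. Hydroperoxide measured by Fe-xylenol orange, 573/405 nm absorbance ratio.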
IL-1B inflam inh: qHTS for Inhibitors of Inflammasome Signaling: IL-1-beta AlphaLISA Primary Screen | THP-1 LPS/ATP IL-1B secretion, AlphaLISA, 16 h; hits give low values | activity change, % at 57.5 µM | 360,000 compounds, 4.7% hits | AID 743279, 2014; in the data active = activity change below about -50%; inconclusive = mostly about -30% to -49%
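Secreted IL-1B measured by AlphaLISA bead assay after 16 h compound exposure of THP-1 cells; compounds (final up to 57.5 uM) added 1 h before LPS (250 ng/mL) and ATP (1.25 mM) stimulation; lower signal means less secretion.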
HT1080 IDH1KD tx: qHTS for induction of synthetic lethality in tumor cells producing 2HG: qHTS for the HT-1080-IDH1KD cell line. HT-1080 IDH1 knockdown viability, ATP luminescence, 48 h. AID 686971, 2013. 360,000 compounds, 2% hits. Potency, µM (highest dose often 46.1 µM), usual class: cytotoxic
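% activity derives from luminescence (CellTiter-Glo), normalised to DMSO and no-cell wells. HT-1080-IDH1KD cells, 750/well, had 48 h compound exposure at 37 °C.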
HT1080-NT tox: qHTS for induction of synthetic lethality in tumor cells producing 2HG: qHTS for the HT-1080-NT fibrosarcoma cell line; HT-1080-NT fibrosarcoma viability, CellTiter-Glo ATP luminescence, 48 h; Potency, µM (top dose mostly 46.1 µM), hits mostly cytotoxic; 360,000 compounds, 1.6% hits; AID 686970, 2013;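 note: NT is the 2HG producing partner of a matched IDH1 knockdown line; nearly all actives have a fitted effect of over 55% in size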
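Fibrosarcoma NT cells, 750 per well in 5% FBS RPMI, were exposed to compound for 48 hours. Viability: CellTiter-Glo luminescence.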
DT40 TDP1 CPT: qHTS for Inhibitors of human tyrosyl-DNA phosphodiesterase 1 (TDP1): qHTS in cells in presence of CPT; chicken DT40 Tdp1-/-;hTDP1 cells + 20 nM CPT, ATP luminescence, 48 h; Potency, µM (titrated, usually from 46.2 µM), hits mostly inhibitors; 420,000 compounds, 12% hits; AID 686979, 2013; note: nearly all actives have a fitted effect of over 55% in size
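Cell growth measured by CellTiter-Glo luminescence after a minimum 48 h, 37 C compound exposure with 20 nM CPT in Tdp1-knockout DT40 cells stably expressing hTDP1, seeded 400/well; qHTS titration format.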
Hits are given with their value; i = inactive; ? = inconclusive; nt = not tested or not shown; [ ] = remark or other dose. Unless noted, calls come from the whole dose curve; as a rule, active = well fitted curve in the direction sought with a large enough effect; inconclusive = small, poorly fitted or top-dose-only effect, or another doubt; inactive = no such curve, though single readings can be large; an effect the other way counts as inactive or inconclusive.

SMILES	DT40 TDP1 no CPT	12-LOX inh	IL-1B inflam inh	HT1080 IDH1KD tx	HT1080-NT tox	DT40 TDP1 CPT
COc1ccc2[nH]c(=O)c(C(c3nnnn3CC3CCCO3)N3CCCCC3)cc2c1 (centres undefined)	i	i	i	i	i	i
COCC1CCN(C(=O)c2cc(COc3ccc(C)c(C)c3)on2)C1 (centres undefined)	i	i	i	i	i	i
O=C(NCc1ccncc1)C1CCC(=O)N(C2CCCCCC2)C1 (centres undefined)	nt	i	nt	nt	nt	nt
CC1CCCN(S(=O)(=O)c2cccc([N+](=O)[O-])c2)C1 (centres undefined)	?	i	i	i	i	i
O=C(Nc1ccccc1O)c1cc(S(=O)(=O)N2CCCC2)ccc1Cl	20.6µM	?	nt	nt	nt	?
CCn1c(SCC(=O)Nc2ccc3c(c2)c2ccccc2n3CC)nnc1-c1ccco1	i	11µM	i	i	?	i
Cc1ccc(NC(=O)c2sc3nc[nH]c(=O)c3c2C)cc1Cl	?	i	nt	nt	nt	i
Cn1cc(C[C@H](NC(=O)OC(C)(C)C)C(=O)N[C@@H](CO)Cc2ccccc2)c2ccccc21	?	i	i	i	i	18.4µM
O=S(=O)(c1ccc(-c2ccccc2)cc1)N1CCOCC1	i	i	i	i	i	i
CC(=O)NCCNc1nc2c(-c3cccc(C)c3)nnn2c2ccc(Cl)cc12	i	i	nt	nt	nt	i
O=C1CC(c2noc(-c3cc(F)ccc3Cl)n2)CN1c1ccc(F)cc1 (centres undefined)	nt	i	nt	nt	nt	nt
CCS(=O)(=O)c1ccc(-c2csc(-c3ccccc3)n2)c(Cl)c1Cl	21µM	i	i	i	i	16µM
N#C/C(=C\c1c(N2CCCCC2)nc2ccccn2c1=O)C(=O)NC1CCS(=O)(=O)C1 (centres undefined)	i	i	i	i	i	i
Cc1cc(C)c(S(=O)(=O)c2ccccc2C)c(OCC(C)(C)C)n1	9.2µM	i	i	i	i	10µM
COc1ccccc1C(=O)Nc1ccc(S(=O)(=O)Nc2nc(C)cc(C)n2)cc1	i	i	nt	nt	nt	i
C=CCNC(=S)N(C1CCCCC1)C1CCCCC1	23µM	i	i	i	i	?
CCCCCCSc1cc(-c2nc3cnccn3c2NCc2ccccc2)ccc1OC	?	nt	i	i	i	?
CCc1nc(NCC(C)O)c(C#N)c2c1CCCC2 (centres undefined)	nt	i	nt	nt	nt	nt
Cc1cc(/C=C(\C#N)C(=O)Nc2ccccc2)c(C)n1-c1cccnc1	?	i	-76	i	i	?
Cc1ccc(NC(=O)c2nn(C34CC5CC(CC(C5)C3)C4)cc2[N+](=O)[O-])cc1	?	i	i	i	i	23µM
O=C1CCN(Cc2ccccc2)C=C1c1ccc(Cl)cc1	?	i	i	i	i	23.1µM
CCOc1ccc(NC(=O)Cn2cc(C(=O)c3ccc(F)cc3)c(=O)c3cc4c(cc32)OCO4)cc1	i	?	nt	nt	nt	i
CCOc1cc2c(C#N)c(N3CCCCC3)nc(N)c2c(N)n1	?	i	i	i	i	?
COC(=O)[C@]12CCCCC=C1N(Cc1cccc3ccccc13)C(=O)[C@H](CC(=O)NCc1ccc(OC)c(OC)c1)C2	?	i	?	?	?	?
COc1cccc(NC(=O)CN(C)CC(=O)NC(=O)NCc2ccccc2)c1	nt	i	nt	nt	nt	nt
SMILES	DT40 TDP1 no CPT	12-LOX inh	IL-1B inflam inh	HT1080 IDH1KD tx	HT1080-NT tox	DT40 TDP1 CPT
Cc1ccc(S(=O)(=O)N2CCCc3ccccc32)cc1	?	i	i	?	i	i
CCN(CC)CCNC(=O)C1CCN(c2nn3cc(-c4ccc(F)cc4)nc3s2)CC1	3.3µM	i	nt	nt	nt	5.2µM
O=C(NC1CC1)c1cc(Br)cn2ccnc12	nt	i	nt	nt	nt	nt
O=C1CCCC2=C1C(c1ccsc1)CC(=O)N2c1cccc(C(F)(F)F)c1 (centres undefined)	nt	i	nt	nt	nt	nt
COC(=O)c1[nH]c2ccc(Br)cc2c1NC(=O)C(C)N1CCN(C2CCCCC2)CC1 (centres undefined)	16µM	i	-82	21µM	?	5.2µM
CC(C(=O)N/N=C/c1ccc(N(C)C)c(Br)c1)N(c1ccccc1)S(C)(=O)=O (centres undefined)	9.2µM	i	i	i[9.24 µM]	i	?
O=S(=O)(NC(c1cccs1)C(Cl)(Cl)Cl)c1ccccc1 (centres undefined)	nt	i	nt	nt	nt	nt
CN1C(=O)N(CC(=O)Nc2cccc(S(=O)(=O)N(C)c3ccccc3)c2)C(=O)C12CCCCC2	20.6µM	i	i	i	i	?
CN(C)c1nc(-c2cn(CCC#N)c3ccccc23)cs1	?	?	i	25.9µM	?	?
COc1ccc2cc(C(=O)Nc3ccc(Nc4ccccc4)cc3)[nH]c2c1	nt	i	nt	nt	nt	nt
Cc1c(-c2ccccc2)nc2ccccc2c1C(=O)NC(C)C	nt	i	nt	nt	nt	nt
O=C(C[C@H]1C[C@H](C(=O)N2CCOCC2)[C@@]2(CCC3CCCC3)c3[nH]c4ccc(Cl)cc4c3CCN2C1=O)NCCc1ccccn1	16µM	i	i	i	i	16µM
CCOc1ccc(CNC(=O)Cn2nc(C)c3nn(-c4ccc(Cl)cc4)c(C)c3c2=O)cc1	i	i	nt	nt	nt	i
COc1cc(OC)cc(-c2c(-c3cccs3)c3cc(-c4ccc(OC)c(F)c4)ccc3n2C)c1	18µM	i	i	i	i	?
COc1ccccc1CNC(=O)CN(c1ccccc1)S(=O)(=O)N(C)C	nt	i	nt	nt	nt	nt
Cc1cccc(NS(=O)(=O)c2ccc3c(c2)CCN3C(=O)C2CC2)c1C	23µM	i	nt	nt	nt	21µM
CN1CCN(C(=O)C2CCCN(S(=O)(=O)c3ccccc3)C2)CC1 (centres undefined)	i	?	i	i	i	i
Cc1cnccc1CN(C)C(=O)c1cc(COc2ccc(-n3cncn3)cc2)on1	nt	i	nt	nt	nt	nt
Nc1nonc1-c1nc2ccccc2n1CC(=O)Nc1cccc(Cl)c1Cl	5.8µM	i	nt	nt	nt	5.17µM
COc1ccccc1C1CN(Cc2ccc(Sc3nncn3C)o2)Cc2ccccc2O1 (centres undefined)	16µM	i	nt	nt	nt	i[9.04 µM]
Nc1sc(Cc2ccccc2)cc1C(=O)NC1CCCCC1	15µM	i	i	i	i	?
C/C(=N/NC(=O)c1cc(-c2ccc(Br)s2)[nH]n1)c1ccco1	?	?	-68.5	?	i	i
COc1ccc2cc3c(N)nn(C(=O)C4CCC(C(C)(C)C)CC4)c3nc2c1 (centres undefined)	18µM	i	-86	i	i	9.2µM
CC1=C(C(=O)N2CCOCC2)CC(CC(=O)NCC2CCCCC2)C(=O)N1Cc1ccc(C(C)(C)C)cc1 (centres undefined)	?	i	-53	?	?	18µM
OC1CCOC2(CCN(Cc3cccc4[nH]ccc34)CC2)C1 (centres undefined)	nt	i	nt	nt	nt	nt
